Twelve molecules from PubChem BioAssay (NCI) can be followed below.

Among the test systems are NCI-H23 lung; NCI-H226 lung; NCI-H322M lung; HOP-62 NSCLC; NCI-H460 lung; NCI-H522 lung; A549/ATCC NSCLC; 786-0 renal; COLO 205 colon; HOP-92 NSCLC.
Experiment in all cases: NCI-60 one-dose screen, 48 h (100 = growth as untreated, 0 = no growth, -100 = all killed)
Common to all, as to settings: 10 µM unless noted

Several values for one entry are separate records, joined by “and”; a condition that tells them apart may be missing. Equal values may be shown once. Compounds without any hit were thinned out: in the full panel of roughly 83,000, 20% have a hit.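 The endpoint reported here, percent growth, reads 100 for growth as untreated, 0 for no net growth and -100 for all cells dead.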 Activity calls are given as the source filed them. How the source made its calls: active means growth percent below 10; inactive means the rest.

Regarding `Nc1[nH][nH]c(=O)c1N=Nc1ccccc1`, the growth in the experiment with NCI-H23 lung is 98.7% (inactive) and 99% (inactive); in the experiment with NCI-H226 lung, 106% (inactive) and 91.8% (inactive); with NCI-H322M lung it was 129% (inactive) and 102% (inactive); in the experiment with HOP-62 NSCLC it was 104% (inactive) and 105% (inactive); in the experiment on NCI-H460 lung, 99.8% (inactive) and 117% (inactive); in the experiment with NCI-H522 lung, 88.9% (inactive) and 79.1% (inactive). Further, the growth in the experiment on A549/ATCC NSCLC is 103% (inactive) and 110% (inactive); in the experiment with 786-0 renal, 113% (inactive) and 109% (inactive).
For the molecule `CN(C)CC(CN(C)C)C(O)c1ccccc1` (stereo unspecified), the growth is 106% (inactive) in the experiment with NCI-H23 lung; 96.6% (inactive) with NCI-H226 lung; 103% (inactive) with NCI-H322M lung; 91.4% (inactive) in the experiment on HOP-62 NSCLC; 112% (inactive) in the experiment on NCI-H460 lung; 76.4% (inactive) with NCI-H522 lung. Besides, the growth was 91.5% (inactive) in the experiment on A549/ATCC NSCLC, 96.6% (inactive) with 786-0 renal and 110% (inactive) in the experiment on COLO 205 colon.
In the case of `Nc1ccccc1SC1CC(=O)N(c2ccc(I)cc2)C1=O` (stereo unspecified), the growth in the experiment with NCI-H23 lung was 89.8% (inactive); in the experiment with NCI-H226 lung, 102% (inactive); with NCI-H322M lung it was 108% (inactive); in the experiment with HOP-62 NSCLC, 80.5% (inactive); with NCI-H460 lung, 92.6% (inactive); in the experiment on HOP-92 NSCLC it was 100% (inactive). The growth in the experiment with NCI-H522 lung is 77.4% (inactive); in the experiment with A549/ATCC NSCLC it was 87.1% (inactive); in the experiment on 786-0 renal it was 105% (inactive); with COLO 205 colon, 95.3% (inactive).
As for `CC1=CC(=O)C=CC1=Nc1ccc(N(C)C)cc1`, the growth with NCI-H23 lung was 87% (inactive) and -21.1% (active); in the experiment with NCI-H226 lung it was 95.6% (inactive) and 70.4% (inactive); in the experiment on NCI-H322M lung, 99.2% (inactive) and 88.2% (inactive); in the experiment with HOP-62 NSCLC, 92.4% (inactive) and 72% (inactive); with NCI-H460 lung, 103% (inactive) and 70.1% (inactive); in the experiment with NCI-H522 lung it was 29.9% (inactive). For the same molecule, the growth in the experiment on A549/ATCC NSCLC is 101% (inactive) and 58.7% (inactive); with 786-0 renal, 95.2% (inactive) and 76% (inactive); in the experiment with COLO 205 colon it was 71.1% (inactive) and -30.2% (active).
As for `COC(=O)c1nc(N)nc(C(=O)OC)c1C(=O)c1ccc(F)cc1`, the growth in the experiment on NCI-H23 lung is 105% (inactive); in the experiment on NCI-H226 lung, 110% (inactive); with NCI-H322M lung it was 108% (inactive); with HOP-62 NSCLC, 113% (inactive); in the experiment with NCI-H460 lung it was 117% (inactive); with NCI-H522 lung, 103% (inactive). Moreover, the growth in the experiment on A549/ATCC NSCLC is 114% (inactive); in the experiment with 786-0 renal it was 108% (inactive); in the experiment on COLO 205 colon, 117% (inactive).
For `N#Cc1c[nH]n2ccnc12`, the growth in the experiment with NCI-H23 lung is 99.3% (inactive); with NCI-H226 lung it was 96% (inactive); in the experiment with NCI-H322M lung it was 98.7% (inactive); in the experiment on HOP-62 NSCLC, 86% (inactive); in the experiment on NCI-H460 lung, 119% (inactive); with HOP-92 NSCLC, 99.5% (inactive). In addition, the growth is 87.8% (inactive) in the experiment with NCI-H522 lung, 86.7% (inactive) in the experiment on A549/ATCC NSCLC, 97.3% (inactive) with 786-0 renal and 109% (inactive) in the experiment with COLO 205 colon.
Turning to `C/C=C(/C(=O)NC(N)=O)C(C)C`, the growth in the experiment with NCI-H23 lung was 104% (inactive); with NCI-H226 lung, 116% (inactive); with NCI-H322M lung, 109% (inactive); in the experiment on HOP-62 NSCLC it was 111% (inactive); in the experiment with NCI-H460 lung, 100% (inactive); with HOP-92 NSCLC, 94.5% (inactive). The growth is 108% (inactive) with NCI-H522 lung, 97.7% (inactive) in the experiment with A549/ATCC NSCLC, 96.9% (inactive) in the experiment on 786-0 renal and 97.5% (inactive) in the experiment on COLO 205 colon.
`CCCC(=O)Oc1ccc(CC)cc1`: the growth in the experiment with NCI-H23 lung was 96.5% (inactive); in the experiment on NCI-H226 lung it was 110% (inactive); in the experiment with NCI-H322M lung it was 106% (inactive); in the experiment on HOP-62 NSCLC it was 98.9% (inactive); in the experiment with NCI-H460 lung, 105% (inactive); in the experiment on NCI-H522 lung, 93% (inactive). Further, the growth in the experiment with A549/ATCC NSCLC was 101% (inactive); with 786-0 renal it was 99.7% (inactive); in the experiment with COLO 205 colon, 104% (inactive).
On to `COC(=O)c1nc(N)nc(C(=O)OC)c1C(=O)c1cccc2ccccc12`, for which the growth was 101% (inactive) in the experiment with NCI-H23 lung; 97.1% (inactive) in the experiment with NCI-H226 lung; 109% (inactive) with NCI-H322M lung; 105% (inactive) with HOP-62 NSCLC; 139% (inactive) in the experiment on NCI-H460 lung; 85.5% (inactive) in the experiment on HOP-92 NSCLC. Moreover, the growth is 101% (inactive) in the experiment with NCI-H522 lung, 107% (inactive) with A549/ATCC NSCLC, 110% (inactive) in the experiment with 786-0 renal and 144% (inactive) in the experiment with COLO 205 colon.
For the molecule `O=[N+]([O-])c1cccc2ccc(N/N=C/c3ccccc3O)nc12`, the growth in the experiment with NCI-H23 lung was 72.4% (inactive) and 98.3% (inactive); in the experiment on NCI-H226 lung it was 83.4% (inactive) and 99.5% (inactive); in the experiment on NCI-H322M lung it was 88.2% (inactive) and 94.8% (inactive); in the experiment with HOP-62 NSCLC it was 85% (inactive) and 97.9% (inactive); in the experiment with NCI-H460 lung, 91.9% (inactive) and 98.4% (inactive); in the experiment on NCI-H522 lung it was 78.6% (inactive) and 89.2% (inactive). In addition, the growth in the experiment with A549/ATCC NSCLC is 97.3% (inactive) and 90.9% (inactive); in the experiment with 786-0 renal, 102% (inactive) and 85.9% (inactive); in the experiment with COLO 205 colon, 68.1% (inactive) and 111% (inactive).
Regarding `CCOC(=O)c1ccc(C(=N)N)cc1`, the growth with NCI-H23 lung is 99% (inactive); with NCI-H226 lung, 106% (inactive); with NCI-H322M lung, 117% (inactive); in the experiment with HOP-62 NSCLC, 108% (inactive); with NCI-H460 lung it was 103% (inactive); in the experiment on NCI-H522 lung, 102% (inactive). Moreover, the values for the growth in the experiment with A549/ATCC NSCLC, in the experiment on 786-0 renal and in the experiment on COLO 205 colon were 107% (inactive), 106% (inactive) and 114% (inactive), respectively.
Turning to `O=c1[nH]c(=O)n(C2OC(CO)C(O)C2O)cc1I` (stereo unspecified), the growth in the experiment with NCI-H23 lung was 104% (inactive) and 108% (inactive); in the experiment on NCI-H226 lung it was 91.8% (inactive) and 117% (inactive); in the experiment with NCI-H322M lung it was 100% (inactive) and 102% (inactive); with HOP-62 NSCLC, 101% (inactive) and 96.4% (inactive); in the experiment with NCI-H460 lung, 116% (inactive) and 125% (inactive); in the experiment with NCI-H522 lung, 80.5% (inactive) and 112% (inactive). Further, the growth in the experiment with A549/ATCC NSCLC is 96.3% (inactive) and 100% (inactive); with 786-0 renal, 105% (inactive) and 108% (inactive); with COLO 205 colon it was 114% (inactive) and 102% (inactive).
